The structures appear in SMILES notation. About 37,000 (12%) of roughly 300,000 compounds were called active. No stated cut-off is given here; in the data, active means max response mostly above about 13% (no sharp cut-off); inactive means mostly below about 14%. The full list was thinned out, with actives kept by preference.

This test in a line: Cycloheximide Counterscreen for Small Molecule Inhibitors of Shiga Toxin. Further: read at 38.3 µM for the half of the compounds with a filed dose; 0% is about no effect. The note with it: cell reporter, cycloheximide protein synthesis inhibition counterscreen; stronger effect = higher value.
In the case of `COc1ccc(C(=O)COC(=O)COc2ccc(C)c(C)c2)cc1`, the max response was -1.99% (inactive).
As for `O=C(CN1C(=O)COc2ccccc21)Nc1ccc(F)cc1`, the max response is 44.7% (active).
The same measure for `CCOC(=O)NC(=O)/C(C#N)=C\c1ccccc1`: -1.84% (inactive); for `O=C(O)CCn1cc(/C=C/C(=O)c2ccc(Cl)cc2)c(-c2cccc(Br)c2)n1`: 0.455% (inactive).
For the compound `Cc1cccc([C@@H]2[C@@H]3C(=O)N(Cc4ccccc4)C(=O)[C@@H]3[C@]3(C)C(=O)N(c4ccc(Br)cc4)C(=O)N23)c1`, the max response is 7.73% (inactive).
The same measure for `COc1ccc(OC)c(S(=O)(=O)Nc2cccc(-c3ccc4nncn4n3)c2)c1`: -3.34% (inactive); for `c1ccc(-c2cc(-c3ccccc3)[nH]n2)cc1`: 36.7% (active); for `CCOc1ccc2nc(C(=O)N3CCCC(C)C3)sc2c1` (configuration not stated): 105% (active).
`O=C(Nc1ccc(S(=O)(=O)N2CCOCC2)cc1)c1ccc2ncsc2c1`: the max response was 43.1% (active).
Then `CC(=NCc1ccco1)C1=C(O)c2ccccc2C1=O`, with 24.6% (inactive); and `CCCCCCCC(=O)NC(Nc1ccccc1OC)C(Cl)(Cl)Cl` (configuration not stated), with 1.89% (inactive).
For `CCn1nccc1C(=O)Nc1ccc(Cl)c(Cl)c1`, the max response is 35.7% (active).
Then `Cc1cc(C)n(CC(O)CN(c2ccccc2)S(=O)(=O)c2ccc3ccccc3c2)n1` (configuration not stated), with -3.48% (inactive); and `Cc1ccc(Cl)cc1NC(=O)COC(=O)CC(C)(C)C`, with -0.256% (inactive).
Consider `COCC1CCN(C(=O)c2ccc3oc(Cc4ccccc4)nc3c2)C1` (configuration not stated), for which the max response is 39.1% (active).
With `Cc1ccc2[nH]c(=O)c(CN(C)S(=O)(=O)c3cccc4nonc34)cc2c1`, the max response is -10.5% (inactive).
The same measure for `COc1ccc(C(=O)NC2CC(C)(C)NC(C)(C)C2)cc1OC`: -1.7% (inactive); for `Cc1ccc(S(=O)(=O)/N=C(/Nc2ccccn2)c2ccc(Cl)cc2)cc1`: 18.6% (active).
With `Cc1cccn2c(=O)c3cc(C(=O)NCC4CCCO4)c(=N)n(Cc4ccc(F)cc4)c3nc12` (configuration not stated), the max response is -1.9% (inactive).
The same measure for `CC1CCCCN1CCCNc1ccc(C(CC(N)=O)NC(=O)c2ccccc2)cc1[N+](=O)[O-]` (configuration not stated): -1.02% (inactive).
The same measure for `CCCOC(=O)C1=C(C)NC2=C(C(=O)C(C(=O)OC)C(C)C2)C1c1ccc(N(C)C)cc1` (configuration not stated): 12.3% (inactive); for `COC(=O)[C@@H]1CC[C@H](C)[C@@H](c2ccc(C)cc2)N1C(=O)c1ccc(/C=N/O[C@H](C)c2cn([C@@H]3COC[C@H]3O)nn2)cc1`: -2.13% (inactive); for `CCOC(=O)C1=C(CN2CCCCCC2)NC(=O)NC1c1cccc([N+](=O)[O-])c1` (configuration not stated): -4.55% (inactive).
For the compound `CC(=O)Nc1ccc(Nc2ncnc3c2nnn3Cc2ccccc2Cl)cc1`, the max response was -1.15% (inactive).
Then `COc1cc(/C=N/N2CCN(c3ccccc3)CC2)ccc1OC(C)=O`, with 15.1% (inactive); and `COc1cccc(NC(=O)C(C)Oc2ccccc2)c1` (configuration not stated), with 4.2% (inactive); and `COCC(=O)N1CCCC(C(=O)c2ccc(C(F)(F)F)cc2)C1` (configuration not stated), with 2.21% (inactive).
The same measure for `COc1ccc(Nc2ncnc3sc(C)cc23)cc1`: 41% (active); for `Cc1cc2oc(=O)cc(-c3ccccc3)c2c(C)c1/C=C/c1ccc(F)cc1`: 11.8% (inactive).
The same measure for `O=C(c1c(Cl)nc2sccn12)N1CCCc2ccccc21`: 11.5% (inactive); for `Clc1nc(NC2CCCC2)nc(N2CCOCC2)n1`: -1.13% (inactive).
For `Cc1cs/c(=N\N=C\c2ccc(O)cc2)n1Cc1ccco1`, the max response is 21.5% (active).
The same measure for `O=C(CNC(=O)c1cccs1)N/N=C/c1cccc(Br)c1`: -3.86% (inactive); for `CN(CC#CCC(c1ccccc1)c1ccccc1)C(C)(C)C`: -2.81% (inactive); for `COc1cc(CC(=O)N/N=C/c2ccccc2)c([N+](=O)[O-])cc1OC`: 16.2% (inactive).
Then `O=C(NCCc1c[nH]c2ccccc12)c1cccc(Br)c1`, with 27.9% (active).
Then `CCc1cc(=O)oc2c(C)c(OCC(=O)N3CC[C@@]4(O)CCCC[C@H]4C3)ccc12`, with -0.987% (inactive); and `Cc1cc(=O)oc2cc(OCCC[n+]3ccccc3)ccc12`, with 1.33% (inactive); and `CN1CCN(c2ccc(CNS(=O)(=O)c3cccc(F)c3)cc2)CC1`, with -2.69% (inactive).
Turning to `COc1cccc(C(=O)NNC(=O)/C=C/c2ccccc2)c1`, the max response is 0.531% (inactive).
Consider `Cc1cc(C)c(C2C3=C(Nc4c2c(C)nn4-c2ccccn2)c2ccccc2C3=O)c(C)c1` (configuration not stated), for which the max response was -1.26% (inactive).
Turning to `COc1cccc(C(C(=O)NC2CCCC2)N(C(=O)c2ccco2)c2cccc(C(C)=O)c2)c1OC` (configuration not stated), the max response was 3.33% (inactive).
Regarding `O=C(C1CC(=O)N(c2ccc(Br)cc2)C1)N1CCCC1` (configuration not stated), the max response was 4.73% (inactive).
Regarding `CC(=O)C1=C(O)C(=O)N(c2ccc(Br)cc2)C1c1ccc([N+](=O)[O-])cc1` (configuration not stated), the max response is -1.92% (inactive).
The same measure for `CC(C)c1cc(C(=O)O)n[nH]1`: 10.8% (inactive); for `CCOc1ccc(OCC(=O)Nc2c3c(nn2C(C)(C)C)CS(=O)(=O)C3)cc1`: 0.307% (inactive); for `O=C(COC(=O)c1ccncc1)c1ccccc1`: 18.7% (active).
Then `Cc1c(CCC(=O)N[C@@H](CC(C)C)C(=O)O)c(=O)oc2c(C)c3oc4c(c3cc12)CCCC4`, with -2.26% (inactive).
The same measure for `CCCN1CCN(C(=O)CCCNC(=O)c2ccc(Cl)cc2)CC1`: -2.8% (inactive); for `S=C(NCc1cccnc1)Nc1ccc(Cl)cc1Cl`: 9.37% (inactive).
Regarding `Cc1nn(CC(=O)Nc2ccc3c(c2)OCO3)c(C)c1[N+](=O)[O-]`, the max response was 0.353% (inactive).
`O=C(CN1CCN(c2ccc(F)cc2)CC1)Nc1ccccc1`: the max response is -1.97% (inactive).
Consider `O=C(COc1ccc2ccccc2c1)N1CCN(C(=O)c2cccs2)CC1`, for which the max response is -3.04% (inactive).
The same measure for `Cc1cnc(C(=O)N2CCCC(C(=O)c3ccc(C(F)(F)F)cc3)C2)cn1` (configuration not stated): -6.02% (inactive).
Consider `CCn1nc(C)c(NC(=O)/C=C/c2ccc(OC)c(COc3ccc(Br)cc3)c2)c1C`, for which the max response is 2.79% (inactive).
Then `O=C(Nc1cccc(-c2nc3ncccc3o2)c1)c1ccco1`, with 29.9% (active); and `CCC1=NN2C(=N)/C(=C/c3cc(C)n(-c4ccccc4)c3C)C(=O)N=C2S1`, with 4.37% (inactive).
Take `CCOCN(C(=O)Cn1c(C(C)O)nc2ccccc21)c1c(C)cccc1CC` (configuration not stated): the max response is -4.33% (inactive).
Then `Cc1ccc2[nH]cc(CCNC(=O)C3CCCCC3)c2c1`, with 0.628% (inactive); and `CNC(=S)N/N=C/c1cn(Cc2ccc(C)cc2)c2ccccc12`, with 3.75% (inactive); and `Cc1ccc(C(=O)N/C(=C\c2cccs2)C(=O)NCCc2ccccn2)cc1C`, with 31.4% (active).
For the compound `COCCCNC(=O)CNC(=O)c1nn(-c2ccc(OC)cc2)c(=O)c2ccccc12`, the max response was -1.37% (inactive).
The same measure for `O=C(CSc1nc2ccccc2[nH]1)N/N=C/C=C\c1ccccc1[N+](=O)[O-]`: 13.8% (active); for `COc1ccccc1-c1nnc(NC(=O)c2ccc3ncsc3c2)o1`: 66.2% (active).
The same measure for `COc1ccccc1-n1cnc2cc(NS(=O)(=O)c3ccccc3)ccc21`: 33.5% (active); for `CC(CNC(=O)c1ccc(Br)o1)NC(=O)c1ccc(Br)o1` (configuration not stated): -3.59% (inactive).
As for `N#CC(=C1CCCC1)c1nc(-c2ccc(Cl)cc2)cs1`, the max response was 27.6% (inactive).
The same measure for `COc1cc(S(=O)(=O)N2CCN=C2c2ccccc2)ccc1Cl`: 3.04% (inactive); for `O=C(CSc1nc2ccc([N+](=O)[O-])cc2[nH]1)c1ccc(Cl)cc1`: 3.9% (inactive).
`Cc1ccc(C)c(S(=O)(=O)N2CCN(C(=O)Nc3ccccc3)CC2)c1`: the max response was -1.4% (inactive).
`Cc1onc(C(=O)Nc2ccc3c(c2)OCO3)c1[N+](=O)[O-]`: the max response was 30.6% (active).
Regarding `CCn1c(SCC(=O)N/N=C/C=C/c2ccccc2[N+](=O)[O-])nnc1-c1ccccc1`, the max response is 8.3% (inactive).
As for `COc1ccc(CNS(=O)(=O)c2ccc(NC(=O)N3CCCCC3)cc2)cc1`, the max response is 2.3% (inactive).
Then `COc1ccc(C)cc1Nc1nc(-c2c(C)[nH]c3ccccc23)cs1`, with 11.4% (inactive).
For the compound `C=CCSc1nc2ccccc2[nH]1`, the max response was 12.4% (inactive).
Then `Cc1cccc(C)c1NC(=O)CS(=O)CC(=O)N1CCN(c2ccccc2)CC1` (configuration not stated), with -5.35% (inactive).
Then `CN1CCN(C(=O)c2cnn(-c3ccccc3)c2NC(=O)c2ccc([N+](=O)[O-])cc2)CC1`, with -1.78% (inactive).
Then `CCOc1cc(NC(=S)NCc2ccco2)c(OCC)cc1NC(=O)c1ccco1`, with 6.2% (inactive); and `O=C(Nc1ccc2c(c1)CCC2)c1cccc(S(=O)(=O)N2CCN(c3ccc(F)cc3)CC2)c1`, with 18.6% (active); and `O=C(COc1ccc(Cl)cc1)NCCC1=CCCCC1`, with -4.36% (inactive).
In the case of `CCOC(=O)c1c(NC(=O)c2ccc(N3CCOCC3)c([N+](=O)[O-])c2)sc(C)c1C`, the max response is 1.25% (inactive).
As for `C=CCn1c(=NC(=O)c2cccs2)sc2cc(NC(C)=O)ccc21`, the max response is 16.5% (active).
Then `OCCC#Cc1ccc(CN2CCN(Cc3ccsc3)C(CCO)C2)cc1` (configuration not stated), with 11.5% (inactive); and `CCOC(=O)CSc1nc2ccc(C)cc2n2cnnc12`, with 7.14% (inactive); and `CN(C)CCCn1c(=O)n(Cc2ccccc2)c(=O)c2c3c(sc21)CCCCC3`, with -4.51% (inactive).
Then `O=c1oc2ccccc2cc1-c1cn(-c2ccccc2)c(=S)[nH]1`, with 7.59% (inactive); and `COc1ccc(NC(=O)c2ccco2)cc1NC(=O)c1ccc(C#N)cc1F`, with 1.08% (inactive).
Then `CC(C)(C)C(=O)Nc1ccc(-c2cn3cccnc3n2)cc1`, with 28.5% (active); and `Cc1cc(C)c(S(=O)(=O)c2ccc(F)cc2C)c(=O)[nH]1`, with 0.432% (inactive); and `Cc1ccc(S(=O)(=O)N(CC(=O)NN=C2CCN(C)CC2)c2ccc(F)cc2)cc1`, with -0.935% (inactive).
With `O=C(Cc1ccc(-c2ccccc2)cc1)NC(c1ccccc1)c1ccccc1`, the max response was 1.24% (inactive).
Then `Cc1cccc(C(=O)Nc2ccc(C(=O)N/N=C/c3cccc(C)n3)cc2)c1`, with 5.54% (inactive); and `Cc1cc(C)nc(-n2ncc3c2CC(c2ccc(C(C)C)cc2)CC3=O)n1` (configuration not stated), with 3.79% (inactive); and `COc1ccc(/C=C/CN2CCCC(C(=O)c3cc(F)ccc3F)C2)cc1` (configuration not stated), with 4.59% (inactive).
Then `O=C(c1ccc(Cn2cc([N+](=O)[O-])cn2)o1)N1CCCC1`, with -2.92% (inactive); and `Cc1cccc(C(=O)N2CCN(S(=O)(=O)N3CCCCC3)CC2)c1`, with -2.15% (inactive).
Regarding `Cc1ccsc1C(=O)N[C@@H](C)c1nnc2ccccn12`, the max response is -2.38% (inactive).

Values taken from PubChem BioAssay AID2314 (National Center for Advancing Translational Sciences (NCATS), 2010).
